Data: PubChem BioAssay AID651791 (National Center for Advancing Translational Sciences (NCATS), 2012)
Records with an inconclusive call do not appear. Calls of active or inactive are those of the source. Calls follow the shape of the dose curve; as a rule, active = well fitted inhibition curve with a large enough effect; inconclusive = small, poorly fitted or top-dose-only effect; inactive = no such curve, though single readings can be large or run the other way.

Experiment: InCell qHTS Assay for Inhibitors of the mTORC1 Signaling Pathway in MEF (Tsc2-/-, p53-/-) Cells: Hit Validation;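 also: phospho-S6 Ser235/236 signal normalized to propidium iodide cell count per well; nearly all actives have a fitted effect of over 75% in size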
Conditions: phospho-rpS6 immunofluorescence, 24 h; activity change, negative = inhibition: at 38.3 µM (top of the series)
Potency is read from the fitted curve at half-maximal effect.

Activity change, negative = inhibition, -0.0295%:
CN(C)c1ccc(Nc2nc3ccccc3n3nnnc23)cc1

Activity change, negative = inhibition, -22.5%:
Cc1c(Cl)cccc1NC(=O)c1oc2ccc(S(=O)(=O)N3CCC4(CC3)OCCO4)cc2c1C

Activity change, negative = inhibition, -27%:
CC(C)(C)C(=O)Nc1ccc(-c2nc3ccc(NC(=O)C(C)(C)C)cc3[nH]2)cc1

Activity change, negative = inhibition, -21.8%:
CCCCN1C(=O)C(O)(c2c(C)[nH]c3ccccc23)c2cc(Br)ccc21 (stereo not drawn)

Activity change, negative = inhibition, -100%:
COc1ccc(C2=NS(=O)(=O)N(C)C(C(=O)Nc3ccc(OC(F)(F)F)cc3)=C2)cc1
CCN1CCN(c2ccc(NS(=O)(=O)c3c(C)nc4sccn4c3=O)cc2Cl)CC1
CCOc1cc(C(Nc2cc(C)ccn2)c2ccc3cccnc3c2O)ccc1OC (stereo not drawn)
Cc1cccc(-n2ncc3c(Nc4c(C)cc(C)cc4C)ncnc32)c1
COc1ccc(CNC(=O)c2cccc(N3CCCS3(=O)=O)c2)cc1OC
CCCCN(C)CCNC(=O)c1cc2c(=O)n(C)c3ccccc3c2n1C
COc1ccccc1NC(=O)c1sc(-c2ccc(Cl)cc2)cc1N
COc1cc2c(cc1OC)n(CC(=O)c1ccc(F)cc1)c(=O)n1nc(CCn3nc(C)cc3C)nc21
COc1cc(OC)cc(C(=O)NCc2ccc3c(c2)CCN3C(=O)c2ccccc2)c1
O=C(NCc1ccccc1)c1ccc2c(c1)N(Cc1ccccc1F)C(=O)c1ccccc1S2=O (stereo not drawn)
COc1cc(O)ccc1-c1nc2ccc(Br)cn2c1Nc1ccccc1C
O=S(=O)(NCc1nc2cccnc2n1Cc1ccccc1Cl)c1ccc(F)c(Cl)c1
Cc1cccc(CSc2cn(CC(=O)N3CCCCCC3)c3ccccc23)c1
COc1ccccc1NC(=O)C1=C(C)Nc2nc(SCc3ccccc3)nn2C1c1cccs1 (stereo not drawn)
COc1ccc(NC(=O)c2ccco2)cc1NC(=O)COc1ccccc1Cl
COc1cc(CNc2ccc3c(c2)ncn3C(C)C)cc(OC)c1OC
CCc1nn(CC(=O)NCc2ccccc2Cl)c(=O)c2cccn12
COCCCNc1ncnc2c1cnn2-c1ccc(F)cc1
COc1cc(Cl)c(C)cc1NC(c1ccccc1)c1nnc(-c2ccccc2Cl)o1 (stereo not drawn)
CCC1=Nc2cc(C(=O)NC3CCCC3)ccc2Sc2ccc(Br)cc21
CCN(CC)c1ccc(NC(=O)CCS(=O)(=O)c2cccc3nsnc23)c(C)c1
CCOc1ccccc1NC(=O)Cn1c(=O)n(CCC(=O)NCc2ccc3c(c2)OCO3)c(=O)c2ccccc21
CCc1ccc(-c2nc(CSCC(=O)NCc3ccc(C)cc3)c(C)o2)cc1
Cn1nc(-c2ccc(OCC(=O)Nc3ccc(Cl)cc3)cc2)c2ccccc2c1=O
C#CCN1C(=O)C(O)(CC(=O)c2ccc(OC)c(OC)c2)c2cc(Br)ccc21 (stereo not drawn)
CCCS(=O)(=O)c1c(S(=O)(=O)CCC)c2cc(C(C)(C)C)ccn2c1C(=O)c1ccc(OC)c(OC)c1
CCCSc1oc(-c2ccco2)nc1S(=O)(=O)c1ccc(Br)cc1

Activity change, negative = inhibition, -28.2%:
O=C(c1ccc(CS(=O)c2ccccc2Cl)o1)N1CCN(c2cccc(C(F)(F)F)c2)CC1 (stereo not drawn)

Activity change, negative = inhibition, -9.58%:
COc1ccc(OC)c(NC2=C(c3ccccc3)C(=O)c3ccccc32)c1

Activity change, negative = inhibition, -25.7%:
COc1ccc(OC)c(Nc2c3c(nc4ccccc24)CCC3)c1

Potency, active:
CC(=O)Nc1ccc(NC(=O)c2nc(S(=O)(=O)Cc3ccc(F)cc3)ncc2Cl)cc1 3.29 µM
CCCCS(=O)(=O)c1oc(-c2ccc(F)cc2)nc1S(=O)(=O)c1ccc(C)cc1 5.85 µM
CC(C)CCNC(=O)C(=O)Nc1c2c(nn1-c1ccc(Cl)cc1)CSC2 18.5 µM
Cc1cc(C)c(NC(=O)Cn2c(=O)n(Cc3ccc(C(=O)NCc4ccc5c(c4)OCO5)cc3)c(=O)c3ccccc32)c(C)c1 3.29 µM
